Screening results as filed in PubChem BioAssay.
MITF primary: inhibitors of human MITF. O75030. AlphaScreen MITF homodimerization, bead proximity signal. inhibition, % at 2.6 µM. hit rate 0.91% among 650,000. AID 1259374; in the data active means inhibition above about 50%
Target sequence (O75030 whole entry, looked up): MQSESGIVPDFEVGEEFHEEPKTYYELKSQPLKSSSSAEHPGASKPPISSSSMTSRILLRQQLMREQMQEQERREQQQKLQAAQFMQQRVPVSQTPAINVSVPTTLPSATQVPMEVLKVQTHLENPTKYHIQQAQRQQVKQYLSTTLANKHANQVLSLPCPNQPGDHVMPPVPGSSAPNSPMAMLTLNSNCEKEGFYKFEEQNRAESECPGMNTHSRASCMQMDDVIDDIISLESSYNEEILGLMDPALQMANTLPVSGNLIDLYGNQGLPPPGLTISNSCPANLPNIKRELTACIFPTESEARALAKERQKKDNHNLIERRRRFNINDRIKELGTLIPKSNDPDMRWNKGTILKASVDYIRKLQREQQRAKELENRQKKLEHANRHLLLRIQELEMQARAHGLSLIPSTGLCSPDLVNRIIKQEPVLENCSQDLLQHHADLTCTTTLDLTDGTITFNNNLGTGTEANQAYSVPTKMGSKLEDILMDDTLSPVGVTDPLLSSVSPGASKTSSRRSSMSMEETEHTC
FBW7 activator: human FBW7 E3 ligase activation, primary screen. normalized activity (activation), % at 26.1 µM. Q969H0. hit rate 0.13% among 650,000. AlphaScreen FBW7–phospho-cyclin E peptide binding, activator screen; in the data active means normalized activity above about 1.9%;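 further: purified mutant Fbw7 with reduced substrate affinity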
TEAD-YAP block: TEAD-YAP interaction inhibition. hit rate 1.4% among 640,000. HEK-TIYL cells, TEAD-Gal4/YAP UAS-luciferase luminescence. inhibition, % at 9.12 µM; in the data active means inhibition above about 32%
GPR151 ag: activates the human receptor GPR151; Q8TDV0; PathHunter beta-arrestin GPR151 cells, luminescence; activation, % at 11.2 µM; hit rate 1% among 650,000; AID 1508602; in the data active means activation above about 4.9%
Hits are given with their value; – = inactive; ! = not confirmed by another sample. A selection: hits, their analogues and other compounds. The true share with any hit is near 3.4%.

SMILES	MITF primary	FBW7 activator	TEAD-YAP block	GPR151 ag
CC[C@@H]1NC(=O)[C@@H]2C[C@H](NC(=O)c3ccccc3)CN2C1=O	–	–	–	–
CCOC(=O)c1ccccc1NC(=O)c1sc(N)c(C(=O)OCC)c1C	–	–	54	–
CSc1nnc2c(n1)OC(c1cc(Br)c(I)o1)Nc1ccccc1-2 (stereo not given)	–	–	–	–
COc1ccc(Cl)cc1Nc1ncnc2c1cnn2-c1ccccc1	–	–	–	–
C/C(=N\NC(=O)c1ccccc1O)c1cccs1	–	–	38	–
CCOc1ccc(S(=O)(=O)Nc2cc(C(=O)OC)ccc2C)cc1	–	–	55	–
CCn1c(=O)cc(SCC(=O)NCc2ccc(F)cc2)c2ccccc21	–	–	45	–
COc1cc(-c2c3cc(O)c(=O)cc-3oc3cc(O)c(O)cc23)ccc1C	106.2	–	–	–
CCCn1c(CCNC(=O)Cc2ccccc2)nc2ccccc21	–	–	–	–
N#CC1=C(N)OC(c2ccccc2)=C(n2cnc([N+](=O)[O-])n2)C1c1ccccc1 (stereo not given)	–	–	–	–
Brc1ccc(-c2cn3c4ccccc4nc3n2CCCN2CCCCC2)cc1	–	2.2	–	–
CCOc1cccc(/C=N/NC(=O)c2cc(-c3ccco3)[nH]n2)c1O	–	–	39	–
O=C1NC(=S)N/C1=C\c1ccc(-c2cccc([N+](=O)[O-])c2)o1	–	–	–	–
COC(=O)c1ccc2c(c1)nc(SCc1cc(=O)n3cc(Cl)ccc3n1)n1c3ccccc3nc21	–	–	–	–
NNc1ccc2nnc(C(F)(F)C(F)(F)C(F)(F)F)n2n1	–	1.9	–	–
CCOc1ccc(S(=O)(=O)Nc2ccccc2CC)cc1	–	–	–	–
COC(=O)C1=C(C)NC(C)=C(C#N)C1c1cccs1 (stereo not given)	–	–	34.6!	–
C/C(=N/NC(=O)c1ccccn1)c1cccs1	–	–	66	–
O=C(Nc1cccc(O)c1)c1c(O)c2c([nH]c1=O)CCCC2	–	–	56	–
CS(=O)(=O)Nc1ccc(-c2nnc(SCC(=O)Nc3ccccc3Cl)o2)cc1	–	–	–	–
CC1Cc2ccccc2N1C(=O)CN1CCc2ccccc2C1 (stereo not given)	–	–	–	–
CN(Cc1cscn1)Cc1ccc(C(=O)NCc2cccs2)c(=O)[nH]1	–	–	–	–
COc1cc(CC(=O)N2CCC3(CC2)OCc2cc(Cl)ccc2O3)cc(OC)c1OC	–	–	59	–
COC(=O)c1cn(NC(=O)c2ccccn2)c(=O)c2ccccc12	100.4	–	62.1	–
O=C(Nc1nc2ccc(Cl)cc2s1)c1cccc2ccccc12	–	–	–	–
SMILES	MITF primary	FBW7 activator	TEAD-YAP block	GPR151 ag
O=C(O)COc1coc(CN2CCN(c3cccc(Cl)c3)CC2)cc1=O	–	–	–	–
Cc1cnc2c(c1NCCC1=CCCCC1)c(=O)n(C)c(=O)n2C	–	–	–	–
O=C(Nc1ccc(Oc2ccccc2)cc1)c1ccc(F)c(S(=O)(=O)N2CCN(C3CCCCC3)CC2)c1	–	–	42.3	–
Cc1nn(-c2ccccc2)c2c1-c1nc3ccccc3nc1C(C)(C)C2	–	–	–	–
Cc1nc(-c2ccccc2)nc2[nH]c(-c3ccccc3)cc(=O)c12	–	–	–	–
CCOC(=O)CNC(=O)c1ccc(C(C)C)cc1	–	–	48	–
COCCNC(=O)/C(C#N)=C/c1cc(C)n(-c2sc(C)c(C)c2C#N)c1C	–	–	51	–
O=C1CC[C@@H](C(=O)N2CCC(Oc3ccc(C(=O)NCCc4ccccc4)cc3)CC2)N1	–	–	39.9	–
CN1CCN(C(c2ccccc2F)c2nnnn2Cc2ccc3c(c2)OCO3)CC1 (stereo not given)	–	–	–	–
FC(F)(F)c1cnc(Nc2ccccn2)cc1Nc1ccccn1	–	–	54.2	–
Cc1ccc(C(NC(=O)COc2ccccc2)c2cc(Cl)c3cccnc3c2O)cc1 (stereo not given)	–	–	–	–
CCOc1ccccc1N1CCN(c2nnnn2-c2ccccc2)CC1	–	–	42	–
O=C(Cc1cccs1)N/N=C\C=C\c1ccccc1	–	–	–	–
O=c1[nH]c(N2CCCCC2)nc2c1CCN(Cc1ccc3ccccc3n1)C2	–	–	–	–
O=Cc1ccccc1Nc1cc(NC(=O)Cc2ccc3c(c2)OCO3)ncc1Cl	–	–	57	–
CCOc1ccc(Nc2nc(-c3c(C)nc4ncccn34)cs2)cc1	–	–	58	–
COc1ccccc1-c1noc(-c2ccccc2C(=O)N2CCN(C)CC2)n1	–	–	–	–
NC(C(=O)N1CCN(C(=O)c2ccc3[nH]ncc3c2)CC1)c1ccc(Cl)cc1 (stereo not given)	–	–	–	–
CC1CCCN(c2csc3ccccc3c2=O)C1 (stereo not given)	–	1.9	–	–
Cc1ccc2c(CCl)cc(=O)oc2c1	–	–	–	–
C=CCNC(=S)NNc1nc(N2CCCC2)nc(N2CCCC2)n1	–	–	–	–
Cc1ccc2nc(-c3sc4nc(C)ccc4c3N)[nH]c2c1	–	–	72	–
COc1ccc(/C=C2/C(=O)OCc3cc(OC)c(OC)cc32)cc1	–	–	45	–
O=C(Nc1ccc2c3c(cccc13)CC2)c1cc(Br)ccc1Cl	–	–	55.0	–
CC(=O)c1c(C)[nH]c(C(=O)N2CCN(c3cc(Cl)ccc3C)CC2)c1C	–	–	–	–
SMILES	MITF primary	FBW7 activator	TEAD-YAP block	GPR151 ag
COc1ccc(CCNC(=O)CSc2nnc(-c3c[nH]c4ccccc34)o2)cc1OC	–	–	–	–
CCN(CC)S(=O)(=O)c1ccc(-c2csc(=Nc3ccc(F)cc3)n2CCc2ccc(OC)cc2)cc1	–	–	–	–
COc1cccc(C(=O)Nc2cccc(N)c2)c1	–	–	–	–
CCC1CCCCN1C(=O)COC(=O)c1ccccc1NS(=O)(=O)c1cccs1 (stereo not given)	–	–	–	–
CC(=O)c1ccc(N=c2oc3cc(O)ccc3cc2C(N)=O)cc1	–	–	60	–
COc1ccccc1-c1cc(C(=O)N/N=C\c2ccccc2)[nH]n1	–	–	–	–
COc1cc(-c2c3cc(O)c(=O)cc-3oc3cc(O)c(O)cc23)cc(Cl)c1OC	98	–	–	–
Cc1nc(-c2ccc3cnc(Nc4ccc(-n5cnc(N6CCOCC6)n5)cc4)nc3c2)n[nH]1	–	–	–	–
CNC(=O)N(C1=NCC(C)S1)c1cccc(Cl)c1 (stereo not given)	–	–	40	–
O=[N+]([O-])c1ccc(OS(=O)(=O)c2ccc3ccccc3c2)c2ncccc12	–	–	48	–
O=C(CCc1ccccc1)Nc1ccc(S(=O)(=O)N2CCC(c3nc4ccccc4[nH]3)CC2)cc1	–	–	32	–
CCOC(=O)CSCc1nc(-c2ccc(C)cc2)oc1C	–	–	80	–
COc1ccc(-c2cc3nc(C)c(CCC(=O)O)c(C)n3n2)c(OC)c1	–	–	38.6	–
Nc1ccc(Cl)c(-c2nc3cc(Cl)ccc3o2)c1	–	–	–	–
COc1cccc(C2CC(=O)N3C(=C2C#N)SCC3(O)c2cccc(OC)c2)c1 (stereo not given)	–	–	51	–
CC(=O)c1c(C)[nH]c(C(=O)N2CCN(c3ccc(F)cc3)CC2)c1C	–	–	–	–
O=C(O[C@@H]1Cc2c(O)cc(O)cc2O[C@@H]1c1cc(=O)c(O)c2c(O)c(O)cc([C@H]3Oc4cc(O)cc(O)c4C[C@H]3O)c2c1)c1cc(O)c(O)c(O)c1	106	–	–	–
CC1CCCCN1C(=O)CSc1nnc(-c2ccc(O)cc2)o1 (stereo not given)	–	–	49	–
